From PubChem BioAssay (NCI)
Values joined by “and” are separate entries in the source; they are usually repeats but may differ in a detail not shown here. Equal values may be shown once. This is part of a sample that, as a whole, favours compounds with a hit. Of some 79,000 tested, about 15% had one in any assay. Some structures have more than one record in an assay (separate samples or runs), and their calls can disagree. Active and inactive are the calls of the source. No stated cut-off is given here; in the data, active means growth inhibition above about 70%; inactive means the rest.

What was measured:
[1] = NCI Yeast Anticancer Drug Screen. Data for the mlh1 strain (AID 171);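 further: 0% = growth of vehicle-treated control cultures of the same strain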; settings: S. cerevisiae mlh1 strain growth inhibition, stronger effect = higher value
How it was run: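 A yeast strain with a defined genetic lesion serves as the test organism. Cultures receive compound or vehicle, and growth is measured.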

[2] = NCI Yeast Anticancer Drug Screen. Data for the sgs1 strain (AID 173);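 further: 0% = growth of vehicle-only control cultures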; settings: S. cerevisiae sgs1 mutant, stronger effect = higher value
How it was run: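 A genetically defined yeast mutant is incubated with the test compound, and its growth is compared to that of the same strain given vehicle.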

[3] = NCI Yeast Anticancer Drug Screen. Data for the mlh1 rad18 strain (AID 175); settings: S. cerevisiae mlh1 rad18 strain growth inhibition, stronger effect = higher value
How it was run: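 Steps: expose repair-defective yeast to compound; measure growth; express inhibition against vehicle-treated controls.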

[4] = NCI Yeast Anticancer Drug Screen. Data for the rad18 strain (AID 177); settings: S. cerevisiae rad18 mutant growth inhibition, stronger effect = higher value
How it was run: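 Measured value is growth inhibition of a yeast strain bearing a DNA repair alteration, referenced to vehicle-treated cells.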

[5] = NCI Yeast Anticancer Drug Screen. Data for the wt1 strain (AID 149);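 further: 0% = growth of vehicle-treated wt1 cultures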; settings: S. cerevisiae wt1 strain (SPY 50644) growth inhibition, stronger effect = higher value
How it was run: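 The wt1 strain was treated with compounds, and growth was compared with vehicle-treated cultures to give inhibition.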

[6] = NCI Yeast Anticancer Drug Screen. Data for the rad50EPP+ strain (AID 151);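 further: 0% = growth of vehicle-treated control cultures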; settings: S. cerevisiae rad50 mutant strain, stronger effect = higher value
How it was run: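 Read-out is yeast growth inhibition relative to vehicle; cells used were the rad50EPP+ strain.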

[7] = NCI Yeast Anticancer Drug Screen. Data for the mgt1 strain (AID 153); settings: S. cerevisiae mgt1 mutant growth inhibition, stronger effect = higher value
How it was run: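 Measured: inhibition of mgt1 yeast growth by compound, normalized to vehicle-treated cultures.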

[8] = NCI Yeast Anticancer Drug Screen. Data for the rad50 strain (AID 155);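 further: 0% = growth of vehicle-only cultures of the same strain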; settings: S. cerevisiae rad50 strain growth inhibition, stronger effect = higher value
How it was run: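 Cells are treated with compound, grown, and their growth is then scored against vehicle-only cultures of the same repair-deficient yeast strain.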

[9] = NCI Yeast Anticancer Drug Screen. Data for the mec2-1 strain (AID 157); settings: S. cerevisiae mec2-1 strain, stronger effect = higher value
How it was run: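 Using mec2-1 yeast: add compound, measure growth, express inhibition versus vehicle-treated cultures.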

[10] = NCI Yeast Anticancer Drug Screen. Data for the rad14 strain (AID 159);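 further: 0% = growth of vehicle-treated control cultures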; settings: S. cerevisiae rad14 strain growth inhibition, stronger effect = higher value
How it was run: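 Readout: yeast growth inhibition, referenced to vehicle-only cultures. Strain bears a defined alteration in DNA damage repair.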

[11] = NCI Yeast Anticancer Drug Screen. Data for the sgs1 mgt1 strain (AID 161);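 further: 0% = growth of cultures given vehicle only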; settings: S. cerevisiae sgs1 mgt1 strain, stronger effect = higher value
How it was run: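 This yeast growth screen uses a strain with defined DNA-repair lesions; compound-treated growth is compared with vehicle-treated growth.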

[12] = NCI Yeast Anticancer Drug Screen. Data for the CLN2oe strain (AID 163);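 further: 0% = growth of vehicle-only control cultures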; settings: S. cerevisiae CLN2oe strain, stronger effect = higher value
How it was run: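 Whole-cell yeast growth assay. A strain engineered for altered cell-cycle control received compound, and inhibition relative to vehicle-treated cultures was recorded.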

[13] = NCI Yeast Anticancer Drug Screen. Data for the cln2 rad14 strain (AID 165);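 further: 0% = growth equal to vehicle treated cultures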; settings: S. cerevisiae cln2 rad14 strain, stronger effect = higher value
How it was run: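 Yeast strain cln2 rad14, bearing defects in cell cycle control and DNA repair, serves as the test system; values reflect growth inhibition compared with vehicle.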

[14] = NCI Yeast Anticancer Drug Screen. Data for the bub3 strain (AID 167); settings: S. cerevisiae bub3 mutant strain, stronger effect = higher value
How it was run: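 Part of a panel of yeast mutants defective in DNA damage repair or cell cycle regulation. Each strain is grown with compound, and inhibition is calculated relative to solvent-treated cultures.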

[15] = NCI Yeast Anticancer Drug Screen. Data for the wt2 strain (AID 169);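 further: 0% = growth of vehicle-treated yeast cultures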; settings: S. cerevisiae wt2 strain growth inhibition, stronger effect = higher value
How it was run: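 Treated yeast vs. vehicle-treated yeast: growth inhibition determined.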

[16] = NCI Yeast Anticancer Drug Screen. Data for the rad52 strain (AID 147);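 further: 0% = growth of vehicle-treated control cultures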; settings: S. cerevisiae rad52 mutant growth inhibition, stronger effect = higher value
How it was run: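 Here a repair-compromised yeast strain receives each compound; its growth is then quantified and normalised to vehicle-only controls.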

[17] = at 5.0 µM (retest, dose inferred, filed as 0.5)
[18] = at 50.0 µM (retest, dose inferred, filed as 5.0)

Measured: growth inhibition

Cc1ccc(N=Nc2ccc(O)c(=O)cc2)cc1
active: [1]; at 33.0 µM 83% | [1]; at 100.0 µM 90% | [2]; at 33.0 µM 85% | [2]; at 100.0 µM 93% | [3]; [18] 90% | [4]; at 33.0 µM 86% | [4]; at 100.0 µM 93%
-6.6% (inactive) and 86.5% (active): [3]; at 50.0 µM
inactive: [1]; at 1.2 µM 3% | [1]; at 3.7 µM 5% | [1]; at 11.0 µM 47% | [2]; at 1.2 µM 7% | [2]; at 3.7 µM 28% | [2]; at 11.0 µM 57% | [3]; [17] 9% | [4]; at 1.2 µM 0% | [4]; at 3.7 µM 22% | [4]; at 11.0 µM 50%

COc1cccc(/C=N/C(/N=C/c2cccc(OC)c2O)c2cccc(OC)c2O)c1O
inactive: [5]; at 1.2 µM -1% | [5]; at 3.7 µM 1% | [5]; at 11.0 µM 7% | [5]; at 33.0 µM 26% | [6]; at 1.2 µM 2% | [6]; at 3.7 µM 15% | [6]; at 11.0 µM 61% | [7]; at 1.2 µM -1% | [7]; at 3.7 µM -2% | [7]; at 11.0 µM 5% | [7]; at 33.0 µM 36% | [8]; at 1.2 µM 4% | [8]; at 3.7 µM -28% | [8]; [17] 19% | [8]; at 11.0 µM 52% | [9]; at 1.2 µM -1% | [9]; at 3.7 µM 2% | [9]; [17] -4% | [9]; at 11.0 µM 8% | [9]; at 33.0 µM 25% | [9]; [18] 27% | [10]; at 1.2 µM 1% | [10]; at 3.7 µM 6% | [10]; at 11.0 µM 19% | [11]; [17] 4% | [12]; at 1.2 µM -2% | [12]; at 3.7 µM 3% | [12]; at 11.0 µM 8% | [12]; at 33.0 µM 20% | [12]; at 100.0 µM 54% | [13]; [17] -1% | [13]; [18] 34% | [13]; at 50.0 µM 45% | [14]; at 1.2 µM -2% | [14]; at 3.7 µM -1% | [14]; [17] -5% | [14]; at 11.0 µM 1% | [14]; at 33.0 µM 39% | [14]; [18] 43% | [14]; at 50.0 µM 67% | [15]; at 1.2 µM 0% | [15]; at 3.7 µM 7% | [15]; at 11.0 µM 4% | [15]; at 33.0 µM 24% | [1]; at 1.2 µM 0% | [1]; at 3.7 µM 2% | [1]; at 11.0 µM 7% | [1]; at 33.0 µM 33% | [2]; at 1.2 µM -1% | [2]; at 3.7 µM 3% | [2]; at 11.0 µM 19% | [2]; at 33.0 µM 67% | [3]; [17] 4% | [3]; [18] 65%
active: [5]; at 100.0 µM 91% | [6]; at 33.0 µM 93% | [6]; at 100.0 µM 98% | [7]; at 100.0 µM 98% | [8]; at 33.0 µM 87% | [8]; [18] 79% | [8]; at 50.0 µM 89.5% | [8]; at 100.0 µM 97% | [9]; at 50.0 µM 87% | [9]; at 100.0 µM 96% | [10]; at 33.0 µM 73% | [10]; at 100.0 µM 99% | [11]; [18] 71% | [11]; at 50.0 µM 86.7% | [14]; at 100.0 µM 98% | [15]; at 100.0 µM 93% | [1]; at 100.0 µM 97% | [2]; at 100.0 µM 98% | [3]; at 50.0 µM 94.8%

CC1=NOC(=O)/C1=C/c1ccc2c(c1)OCO2
inactive: [16]; at 1.2 µM 0% | [16]; at 3.7 µM 4% | [16]; at 11.0 µM 17% | [16]; at 33.0 µM 32% | [16]; at 100.0 µM 39% | [6]; at 1.2 µM 6% | [6]; at 3.7 µM 5% | [6]; at 11.0 µM 41% | [6]; at 33.0 µM 47% | [7]; at 1.2 µM -4% | [7]; at 3.7 µM 1% | [7]; at 11.0 µM 1% | [7]; at 33.0 µM -10% | [7]; at 100.0 µM 9% | [8]; at 1.2 µM 1% | [8]; at 3.7 µM 3% | [8]; [17] 0% | [8]; at 11.0 µM 26% | [8]; at 33.0 µM 49% | [8]; [18] 24% | [8]; at 100.0 µM 59% | [9]; at 1.2 µM 0% | [9]; at 3.7 µM -1% | [9]; [17] 13% | [9]; at 11.0 µM 10% | [9]; at 33.0 µM 12% | [9]; at 100.0 µM 28% | [10]; at 1.2 µM 2% | [10]; at 3.7 µM 2% | [10]; at 11.0 µM 7% | [10]; at 33.0 µM 11% | [10]; at 100.0 µM 29% | [11]; [17] 23% | [11]; [18] 58% | [11]; at 50.0 µM 65.5% | [13]; [17] 2% | [13]; [18] 51% | [13]; at 50.0 µM 20.4% | [14]; at 1.2 µM -5% | [14]; at 3.7 µM -1% | [14]; [17] 19% | [14]; at 11.0 µM 3% | [14]; at 33.0 µM 3% | [14]; [18] 30% | [14]; at 100.0 µM 18% | [15]; at 1.2 µM 2% | [15]; at 3.7 µM 0% | [15]; at 11.0 µM 8% | [15]; at 33.0 µM 12% | [15]; at 100.0 µM 13% | [3]; [17] 23% | [3]; at 50.0 µM 48.6% | [4]; at 1.2 µM 2% | [4]; at 3.7 µM -12% | [4]; at 11.0 µM 10% | [4]; at 33.0 µM 36% | [4]; at 100.0 µM 61%
active: [6]; at 100.0 µM 87% | [8]; at 50.0 µM 82.2% | [9]; [18] 83% | [9]; at 50.0 µM 78.6% | [14]; at 50.0 µM 70.5% | [3]; [18] 81%
